Source: PubChem (Broad Institute)
Shown are actives, neighbours in structure and some others; about 3.3% of the full set was active somewhere.
GSIS activator = primary screen for activators of insulin secretion dependent on glucose, INS-1E cells, GLuc reporter luminescence | actives 0.61% (n = 370,000) | activation, % at 16.6 µM | INS-1E GLuc reporter insulin secretion, 2-3 h;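 active = lowest replicate activation of at least 40%, so every replicate reaches that level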;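 note: 0% = median of neutral control wells and 100% = median of IBMX positive control wells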
ERAP1 inh = blocks human ERAP1 aminopeptidase activity; Q9NZ08; recombinant ERAP1, Leu-AMC fluorescence, 60 min; inhibition, % at 10.7 µM; actives 0.15% (n = 340,000); AID 652197;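 active = mean replicate inhibition of at least 30%, or all replicates individually reaching that 30% level; inactive = mean below 30% and not every replicate reaching it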;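 note: 0% = neutral control wells and 100% = L-leucinethiol positive control wells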
FGF22 binding = binders of recombinant human FGF22 by thermal shift. Q9HCT0. SYPRO orange fluorescence; percent of sucrose octasulfate shift, DMSO zero. activity (Tm shift, normalised), % at 9.99 µM. actives 1.5% (n = 340,000);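 active = mean Tm shift, scaled 0 neutral to 100 positive control, at about 1.3% or above, every replicate too, limit read from the data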
CASP6 VEID inh = caspase-6 (human) enzyme inhibition. P55212. purified caspase-6, Z-VEID-R110 cleavage fluorescence. actives 0.53% (n = 350,000). inhibition, % at 12.5 µM;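 active = mean inhibition across replicates at least about 35%, with every replicate also reaching that limit, limit read from the data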;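 note: 0% = median of neutral control wells and 100% = no fluorescence left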
Target sequence (P55212 24-179 limits assumed): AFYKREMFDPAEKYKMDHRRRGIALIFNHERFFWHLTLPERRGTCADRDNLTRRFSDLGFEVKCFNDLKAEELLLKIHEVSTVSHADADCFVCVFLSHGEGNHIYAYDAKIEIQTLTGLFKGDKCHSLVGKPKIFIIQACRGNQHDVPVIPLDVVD
Target sequence (P55212 194-293 limits assumed): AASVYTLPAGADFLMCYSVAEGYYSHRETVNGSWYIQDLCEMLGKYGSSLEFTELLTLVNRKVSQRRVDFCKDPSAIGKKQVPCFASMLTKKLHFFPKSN
SIRT5 inh = blocks human SIRT5 desuccinylation of peptide. Q9NXA8. Purified SirT5, succinyl-peptide AMC, trypsin-coupled fluorescence. inhibition, % at 15 µM. actives 1.1% (n = 330,000). AID 652115; in the data active = inhibition above about 15%
Target sequence (Q9NXA8 whole entry, looked up): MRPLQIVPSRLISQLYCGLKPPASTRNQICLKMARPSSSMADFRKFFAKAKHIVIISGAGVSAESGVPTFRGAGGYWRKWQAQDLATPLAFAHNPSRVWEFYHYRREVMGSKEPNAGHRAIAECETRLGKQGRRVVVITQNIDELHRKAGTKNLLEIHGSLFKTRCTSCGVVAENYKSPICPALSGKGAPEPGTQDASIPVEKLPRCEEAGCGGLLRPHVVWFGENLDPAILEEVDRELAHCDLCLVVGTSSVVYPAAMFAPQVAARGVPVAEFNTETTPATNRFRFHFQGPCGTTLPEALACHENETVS
The depositor's hits bear a star; . = no result shown.

SMILES	GSIS activator	ERAP1 inh	FGF22 binding	CASP6 VEID inh	SIRT5 inh
Cc1cc(N2CCOCC2)nc(C(C)C)n1	2	-5	0	2	-2
C[C@@H]1CN([C@H](C)CO)C(=O)c2cc(NC(=O)Nc3ccccc3)ccc2O[C@@H](C)CCCCO[C@H]1CN(C)C	8	-1	0	-1	0
N#CCCn1nc(-c2ccccc2)cc1Nc1ccccc1NC(=O)C(F)(F)F	-6	1	0	-1	-14
CC1C=NC(S(=O)(=O)N2CC[C@@H]3[C@H](CO)N(C)c4ccc(-c5ccccc5)cc4[C@@H]32)=N1 (stereo partly specified)	0	1	0	-5	10
COc1ccccc1C(=O)Nc1ccc2c(c1)C(=O)N(C)[C@H]1CC[C@H](CC(=O)Nc3cccc(C(C)C)c3)O[C@@H]1CO2	-12	2	0	-3	19*
O=C(C[C@H]1C[C@@H]2c3cc(NS(=O)(=O)c4ccc(F)cc4)ccc3O[C@@H]2[C@@H](CO)O1)NCc1ccc(-c2ccccc2)cc1	-14	3	.	-1	17*
COC(=O)C[C@@H]1C=C[C@H](NC(=O)c2ccccc2)[C@H](CO)O1	5	1	0	0	2
Oc1ccc(/C=N/Nc2ccnc3cc(Cl)ccc23)cc1O	16	0	0	47*	.
COc1ccc(/C=C/C(=O)NNC(=O)c2cc(C)oc2C)cc1	-5	1	0	1	23*
CCOc1nc(Nc2ccccc2F)nc(OCC)n1	62*	-4	0	-1	-1
CCC(=O)Nc1ccc2c(c1)OC[C@@H](C)N(C(=O)CC)C[C@@H](C)[C@@H](OC)CN(C)C2=O	-3	.	.	.	.
C[C@H]1CN([C@@H](C)CO)S(=O)(=O)c2ccc(/C=C/c3ccccc3)cc2O[C@@H]1CN(C)C(=O)NC1CCCCC1	-17	1	0	1	30*
C/C=C/c1ccc2c(c1)O[C@@H](CN(C)C(=O)C1CCC1)[C@H](C)CN([C@H](C)CO)S2(=O)=O	6	.	.	.	.
COc1ccc(CN2C[C@H](O)COC[C@@H]3O[C@H](CC(=O)N4CCc5ccccc5C4)CC[C@H]32)cc1	-10	4	0	-3	15*
C[C@@H]1CN([C@H](C)CO)C(=O)c2cc(NS(=O)(=O)c3cccs3)ccc2O[C@H]1CN(C)Cc1ccc(C(=O)O)cc1	5	0	0	1	-9
CSc1nnc(-c2cccs2)n1C	26	4	43*	1	-1
COc1ccc(C2NC(Cc3ccccc3)(C(=O)O)C3C(=O)N(c4ccccc4OC)C(=O)C23)cc1 (stereo unspecified)	8	3	43*	-1	8
COc1ccc2c3c([nH]c2c1)[C@@H](CO)N(C(=O)Nc1cccc(F)c1)CC31CN(S(=O)(=O)c2ccccc2)C1	9	.	.	.	.
Cc1ccc(NS(=O)(=O)c2ccc3c(c2)N(C)CCO3)cc1	1	-4	0	0	22*
COc1ccc(S(=O)(=O)N2CCCCC2)cc1NC(=O)C1CCCC1	52*	-2	0	1	0
CCOC(=O)c1c(C)n(-c2ccc(C)cc2)c2ccc(OCC(O)CN3CCN(C)CC3)cc12 (stereo unspecified)	122*	1	-1	-69	-2
O=S(=O)(Nc1nc(-c2ccco2)c(-c2ccco2)s1)c1ccc(F)cc1F	-2	4	1	62*	9
C[C@H](CO)N1C[C@H](C)[C@@H](CN(C)Cc2ccc(C(=O)O)cc2)OCCCC[C@H](C)Oc2ccc(NC(=O)NC3CCCCC3)cc2C1=O	7	-3	0	0	-4
COCC(=O)N1CC(=O)N2[C@H](CO)[C@@H](c3ccc(C#CC(C)C)cc3)[C@@H]2C1	25	1	.	1	1
Nc1cccc(-c2csc(-n3ncc(C(=O)O)c3C(F)(F)F)n2)c1	-13	2	0	5	29*
SMILES	GSIS activator	ERAP1 inh	FGF22 binding	CASP6 VEID inh	SIRT5 inh
C/C=C/c1ccc2c(c1)O[C@@H](CN(C)C(C)=O)[C@H](C)CN([C@H](C)CO)S2(=O)=O	-3	1	0	-1	-3
Fc1cccc(Nc2ncnc3sccc23)c1	9	-5	0	1	-6
Cc1cc(C)c2nc(N3C(=O)C(O)=C(C(=O)c4ccco4)C3c3ccco3)sc2c1 (stereo unspecified)	-5	-7	0	68*	2
CC(C)CC(=O)Nc1cccc(C(C)O)c1 (stereo unspecified)	8	-1	43*	7	-3
COc1cccc(/C=C2\SC(=S)N(C(C(=O)O)c3ccccc3)C2=O)c1OC (stereo unspecified)	7	-5	42	4	5
O=C1NC[C@H](CCCCN2C[C@H](Cc3ccccc3)N(CCC3CCCCC3)C(=O)C2=O)N(CCc2ccccc2)C1=O	11	0	8.8*	-1	3
O=C(Cc1ccc(Cl)cc1Cl)Nc1cccc(S(=O)(=O)Nc2ccccc2F)c1	.	1	0	1	30*
O=C(O)CN1CCNCCN(CC(=O)O)CCNCC1	-10	6	43*	-12	.
Cc1ccc(Cc2c(-c3ccc(Cl)cc3)nc3cc(C)c(Br)c(C)n23)cc1	.	0	0	-3	2
CCOc1ccc2nc(NS(C)(=O)=O)sc2c1	23	.	.	.	.
Cc1cc([N+](=O)[O-])cc2ncccc12	86*	.	.	.	.
CCNc1nn2ccccc2c1/C=C(\C#N)C(=O)OCC	66*	3	0	-2	0
C[C@@H]1CN([C@@H](C)CO)S(=O)(=O)c2ccc(C3=CCCCC3)cc2O[C@@H]1CN(C)C(=O)Cc1cccnc1	-13	-3	0	1	1
CCOC(=O)C1CCCN(CCC(=O)Nc2cc(C)cc(C)c2)C1 (stereo unspecified)	3	-1	44*	-2	-5
O=C(Nc1ccc([N+](=O)[O-])cc1)Nc1ccc2c(c1)OCCO2	-7	-1	0	-5	-5
COc1ccc(NC(=O)/C(Cl)=C(/Cl)S(=O)Cc2ccc(Cl)cc2)cn1 (stereo unspecified)	46*	2	0	0	-4
Cc1ccc(C)n1-c1ccc(-c2ccn[nH]2)cc1	21	-2	43*	0	-4
COc1ccccc1C/C(N)=N/OC(=O)COc1cccc(C)c1C	-2	-3	0	-3	-1
CN(Cc1ccon1)Cc1cn[nH]c1-c1ccc(-c2ccccc2)cc1	-10	-1	43*	-6	-6
CCCn1c(O)c(N=NC(=O)c2cccnc2)c2cc(Br)ccc21	41*	1	0	-1	6
CCc1nc(CN2CCCC(C(=O)c3ccc4c5c(cccc35)CC4)C2)c(C)[nH]1 (stereo unspecified)	4	-6	44*	-5	-3
C[C@@H]1CN([C@@H](C)CO)S(=O)(=O)c2ccc(C#CCC3CCCC3)cc2O[C@H]1CN(C)Cc1cccc(C(=O)O)c1	.	-1	0	19	17*
